Bioassay records (PubChem)
Mdm2 MdmX PPI – inhibitors of human Mdm2/MdmX interaction. SaOS-2 split-luciferase Mdm2/MdmX complementation, luminescence. inhibition, % at 8 µM. actives 3% (n = 330,000). AID 485346;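 active = inhibition of at least 50% at 8 µM in the primary screen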
697 NFkB inh – inhibitors of the PMA/ionomycin-induced NF-kB reporter in 697 B cells. 697 B-cell NF-kB luciferase reporter, 16 h. inhibition, % at 4 µM. actives 0.33% (n = 330,000); in the data active = inhibition above about 35%
KLF5 inh – inhibitors of KLF5 expression; DLD-1 KLF5 promoter-luciferase reporter, luminescence; inhibition, % at 5 µM; actives 0.23% (n = 290,000); AID 1700;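 active = inhibition above a per-plate limit of that plate's mean compound inhibition plus 3 SD, cut at about 60% in these data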;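 note: higher means less KLF5 promoter-driven luciferase light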
Gli-Sufu antag – blocks Gli-Sufu signaling in a luciferase reporter. Sufu-KO-LIGHT fibroblasts, Gli luciferase reporter luminescence. inhibition, % at 5 µM. actives 0.74% (n = 340,000). AID 588413;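 active = inhibition above about 55%, limit read from the data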
Jurkat NFkB inh – lowers PMA/ionomycin-induced NF-kB signal in Jurkat cells | inhibition, % at 4 µM | actives 0.53% (n = 330,000) | PMA/ionomycin-induced NF-kB luciferase reporter, luminescence; in the data active = inhibition above about 50%
aSyn UTR inh – MLPCN primary screen, SNCA 5' untranslated region; alpha-synuclein 5'UTR reporter, inhibitor activity; inhibition, % (tested at 7.5 µM); actives 0.82% (n = 300,000); AID 1813; in the data active = inhibition above about 60%; inconclusive = no clear call, values can overlap the other calls;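 note: H4 neuroglioblastoma cells stably carrying SNCA 5'UTR luciferase fusion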
Mdm2 MdmX conf – human Mdm2/MdmX binding inhibition, confirmed | shares compounds with Mdm2 MdmX PPI | luminescent assay | inhibition, % at 8 µM | actives 55% (n = 10,000) | AID 489028; in the data active = inhibition above about 40%
FLuc counter – full-length luciferase inhibition in Mdm2/MdmX counter-screen; shares compounds with Mdm2 MdmX PPI; SaOS-2 full-length luciferase counterscreen, luminescence; inhibition, % at 8 µM; actives 77% (n = 6,200);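 active = mean inhibition at 8 µM reaching about 37%, which flags the compound as non-specific, limit read from the data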;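 note: p53-null SaOS-2 cells with luciferase driven by a doxycycline-inducible promoter; compound on cells about two nights before reading with doxycycline added after day one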
Of the large screens only hits and unclear results are named; the others gave an inactive call (follow-up assays come after a bar, where shown). Rows were chosen to be rich in hits. Some 4.1% of all compounds tested hit in one or more screens of this group.

CCN(CC(=O)Nc1c(F)cccc1F)C(=O)/C=C/c1ccc(Br)s1	none (no result: KLF5 inh)
O=C1c2cccc3cccc(c23)C(=O)N1CCN1CCN(CC(O)COc2ccc3ccccc3c2)CC1 (stereo not given)	Mdm2 MdmX PPI 67 | Mdm2 MdmX conf inactive
Cc1cc(C)cc(OCC(O)CN2CCC(CN3C(=O)c4cccc5cccc(c45)C3=O)CC2)c1 (stereo not given)	Mdm2 MdmX PPI 69 (no result: KLF5 inh) | Mdm2 MdmX conf inactive | FLuc counter 74
CC(NCC(=O)NC(=O)NCCC1=CCCCC1)c1ccc(S(N)(=O)=O)cc1 (stereo not given)	none (no result: Mdm2 MdmX PPI, 697 NFkB inh, KLF5 inh, Jurkat NFkB inh, aSyn UTR inh)
COC(=O)[C@]1(Cc2ccccc2)N[C@H](c2ccc(-c3ccc(Cl)c(Cl)c3)cc2)[C@@H]2C(=O)N(C)C(=O)[C@@H]21	Mdm2 MdmX PPI 56 (no result: KLF5 inh) | Mdm2 MdmX conf 51 | FLuc counter 82
O=C(Nc1ccccc1C(=O)Nc1nnc(C(F)(F)F)s1)c1ccccc1Cl	Mdm2 MdmX PPI 95.4 | Mdm2 MdmX conf 94.5 | FLuc counter inactive
O=C(COC(=O)/C=C/c1ccc([N+](=O)[O-])cc1)NNC(=O)c1ccccc1	none (no result: KLF5 inh, aSyn UTR inh)
C=Cc1ncc(OC)c2c1[nH]c1ccccc12	Mdm2 MdmX PPI 100 (no result: KLF5 inh) | Mdm2 MdmX conf 59 | FLuc counter inactive
CC(C)(C)NC(=O)NC(=O)CN1CCN(C(c2ccccc2)c2ccccc2)CC1	none
Cn1c(Oc2ccc(Cl)cc2)c(C=O)c2ccccc21	Mdm2 MdmX PPI 50 | Mdm2 MdmX conf 41 | FLuc counter inactive
Cc1ccc(C)c2[nH]c(=O)c(CN(Cc3cccs3)C(=S)NCc3ccco3)cc12	none
COc1ccc(NC(=O)Cn2ncc(Cl)c(Cl)c2=O)cc1S(=O)(=O)N1CCOCC1	none (no result: Mdm2 MdmX PPI, 697 NFkB inh, Jurkat NFkB inh)
CC(C)C(=O)NC(c1cccs1)c1cc([N+](=O)[O-])c2cccnc2c1O (stereo not given)	Mdm2 MdmX PPI 68 | Mdm2 MdmX conf 70 | FLuc counter 57
O=C(c1cn(-c2ccccc2)nc1-c1cccs1)N1CCN(c2ccccc2)CC1	Mdm2 MdmX PPI 59 | Mdm2 MdmX conf 48 | FLuc counter 64
COc1cc(CNCCc2c[nH]c3ccccc23)ccc1OCc1ccc(F)cc1	Mdm2 MdmX PPI 99 | Mdm2 MdmX conf 59 | FLuc counter 57
Cc1cc(Br)ccc1NC(=O)CN1CCN(c2ccccn2)CC1	none
CCN1C(=O)[C@H]2[C@@H](c3ccc(-c4cccc(Cl)c4)cc3)N[C@@](CC(C)C)(C(=O)OC)[C@H]2C1=O	Mdm2 MdmX PPI 52 (no result: KLF5 inh, aSyn UTR inh) | Mdm2 MdmX conf inactive
O=C(c1ccc(Cl)c(S(=O)(=O)N2CCCCC2)c1)N1CCCC(C(F)(F)F)C1 (stereo not given)	none (no result: KLF5 inh, aSyn UTR inh)
CCOc1ccc(-n2c(C)c(C(=O)OC)c3cc(O)ccc32)cc1	none
COc1ccc(/C(N)=N/OC(=O)c2ccc(OC)c([N+](=O)[O-])c2)cc1OC	Mdm2 MdmX PPI 71 | Mdm2 MdmX conf inactive
CCc1ccccc1NC(=O)CCS(=O)(=O)c1ccc2c(c1)CCCN2C(C)=O	none
N#C/C(=N\Nc1ccc(F)cc1)C(=O)C1CC1	none
O=C(CSc1nc(-c2ccco2)cc(C(F)(F)F)n1)NCCc1ccccc1	Mdm2 MdmX PPI 72.9 | Mdm2 MdmX conf 68.0 | FLuc counter inactive
CC1CCN(CCNC(=O)c2ccc3c(=O)n(Cc4ccc(Cl)cc4)c(=S)[nH]c3c2)CC1	Mdm2 MdmX PPI 96.6, aSyn UTR inh 98.1 | Mdm2 MdmX conf inactive
C/C(=N\NC(=O)c1nnn(-c2nonc2N)c1CN1CCc2ccccc21)c1ccccc1O	Mdm2 MdmX PPI 69.5, aSyn UTR inh 75.2 | Mdm2 MdmX conf 67.3 | FLuc counter inactive
O=C(N/N=C1\CCCc2ccccc21)c1cccc([N+](=O)[O-])c1	none
CCN1CCN(c2cc(C)c3cc(NC(=S)N4CCN(c5ccccc5F)CC4)ccc3n2)CC1	Mdm2 MdmX PPI 79.9 | Mdm2 MdmX conf 44.9 | FLuc counter 59.9
Cc1c(C(=O)Nc2nc(-c3ccccn3)cs2)oc2ccccc12	Mdm2 MdmX PPI 67 (no result: KLF5 inh, aSyn UTR inh) | Mdm2 MdmX conf 64 | FLuc counter 47
COc1ccc(Br)cc1/C=N/n1c(-c2ccccc2)n[nH]c1=S	none
OCCN1CCN(c2nc(-c3ccccc3)nc3c2oc2ccccc23)CC1	Mdm2 MdmX PPI 54 | Mdm2 MdmX conf inactive | FLuc counter 54
